According to PubChem BioAssay:
“And” between values parts separate entries of the source, which are not always exact repeats. Identical values can stand only once. Unmarked numbers belong to inactive results. The rule behind the calls is not given here.

Test: inhibitors of hydroxyurea-induced Chk1 phosphorylation, primary screen, imaging, HeLa, phospho-Chk1 nuclear intensity (AID 1187); note: test concentration not given here
Settings: hydroxyurea-induced phospho-Chk1 immunofluorescence imaging, higher = more signal

| SMILES | z-score |
| --- | --- |
| CC(C)N1CC=CC23O[C@@H]4C=CCCOC(=O)C4[C@H]2C(=O)N(C(C)CO)[C@@H]3C1=O (some centres undefined) | -0.309 and -0.538 |
| C=CCN(CCCCC)C(=O)C1N(c2c(Cl)cccc2CO)C(=O)C2C(C(=O)O)C3C=CC21O3 (centres undefined) | -0.669 and 0.367 |
| C=CCN(C(=O)C(c1cccs1)N(C(=O)/C=C\C(=O)O)c1c(Cl)cccc1CO)C(C)(C)C (centres undefined) | 0.711 and 0.634 |
| C=C[C@H](OC)[C@@H](O)c1ccc(O)c(F)c1 | -0.132 and -0.265 |
| C=CC[C@@H](O)c1ccc(O)c2ccccc12 | 0.515 and 0.183 |
| C=C[C@@H](C)[C@@H](O)c1ccc(OCCO)cc1 | 1.48 and 0.641 |
| C=CCN(CCCCC)C(=O)C1N(CCCCCCO)C(=O)C2C(C(=O)O)C3C=CC21O3 (centres undefined) | 0.616 and 0.8 |
| C=CCN(CCCC)C(=O)C1N(C(C)(C)CO)C(=O)C2C(C(=O)O)C3C=CC21O3 (centres undefined) | -0.0315 and 1.16 |
| O=C1C[C@]2(c3ccc([N+](=O)[O-])cc3)C(=O)N(Cc3ccccc3)c3cc(CO)ccc3[C@H]2N1C1CCCCC1 | 0.357 and -0.265 |
| C=C[C@H](C)[C@@H](O)c1ccc(OCCO)cc1 | 0.121 and -0.859 |
| C=CCN(C(=O)C(c1cccs1)N(C(=O)/C=C\C(=O)O)C(C)(C)CO)C(C)(C)C (centres undefined) | 0.269 and 0.799 |
| C=C[C@@H](C)[C@@H](O)c1ccc(O)c2ccccc12 | 1.17 and 0.193 |
| C=CCN(Cc1ccccc1)C(=O)C1N(c2ccc(CCO)cc2)C(=O)C2C(C(=O)O)C3C=CC21O3 (centres undefined) | -0.0077 and -0.58 |
| C=CCN1C(=O)[C@]2(O[C@H](CCn3cc(CCO)nn3)[C@@H]([Si](C)(C)c3ccc(OC)cc3)[C@@H]2C)c2cc(N3C(=O)c4cccc5cccc3c45)ccc21 | -1.8 and -1.3 |
